{"source": "PubChem BioAssay (EPA / NIEHS)", "note": "Active and inactive are the calls of the source. Rule for the calls: active = hit-call score of the fitted dose curve at least 0.9, where 1 is the maximum; inactive = score below 0.9."}
{"test": "BSK_3C_Vis: BioMAP Diversity Plus: 3C Assay for Morphology Visualization (AID 2283025);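 note: fitted both ways so gain or loss versus DMSO counts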", "settings": "primary human endothelial cells (HUVEC)", "method": "BSK_3C is a cell-based, multiplexed-readout assay that uses umbilical vein endothelium, a human vascular primary cell, with measurements taken at 24 hours after chemical dosing in a 96-well plate.BSK_3C_Vis is an assay component measured in the BSK_3C assay. It measures NA related to cell morphology using light microscopy technology.Data from the assay component BSK_3C_Vis was analyzed into 1 assay endpoint. This assay endpoint, BSK_3C_Vis, was analyzed with bidirectional fitting relative to DMSO as the negative control and baseline of activity. Using a type of morphology reporter, gain or loss-of-signal activity can be used to understand changes in the background control. Furthermore, this assay endpoint can be referred to as a secondary readout, because this assay has produced multiple assay endpoints where this one serves a background control function. To generalize the intended target to other relatable targets, this assay endpoint is annotated to the cell morphology intended target family, where the subfamily is cell conformation.\nThe levels of cell surface (or secreted, indicated by the prefix \"s\") biomarker endpoints were measured by ELISA. Overt cytotoxicity to cells in confluent adherent cultures (all systems other than the BT system) was assessed by measuring total protein levels using sulforhodamine B (SRB) staining in parallel cultures at the time of biomarker measurements, indicated as SRB endpoints. For proliferation assays for adherent cell types, individual cell types are cultured at sub-confluence and relative cell numbers quantified by SRB staining at time points optimized for each system (48 h: 3C and CASM3C systems; 72 h: BT and HDF3CGF systems; 96 h: SAg system). SRB was performed by staining cells with 0.1% SRB after fixation with 10% TCA and reading wells at 560 nm.Viability and proliferation of PBMC (T cells) was quantified by Alamar Blue reduction for the SAg and BT systems. For PBMC viability (referred to as PBMC Cytotoxicity within the assay endpoint names), cells were plated (75,000/well in a 96-well plate) and then chemical samples added for 1 h before addition of activators, SEB and TSST-1 (20 ng/mL final concentration each). Cells were incubated for 90 h. Then, Alamar Blue (20 uL/well) (Invitrogen, Cat DAL1100) was added for 6 h, and the plates were read with a fluorescence microplate reader at 546/580 nm (excitation/emission). For PBMC proliferation, cells were plated and activated as above but incubated for only 16 h prior to addition of Alamar Blue. Plates were read after 6 h."}
{"smiles": "Nc1cccc2c(N)cccc12", "outcome": "inactive"}
{"smiles": "CCC(C)(C)C1CCC(O)CC1", "note": "(stereo not given)", "outcome": "inactive"}
{"smiles": "O=c1c(-c2ccc(O)cc2)coc2cc(O)ccc12", "outcome": "inactive"}
{"smiles": "Oc1cc2ccccc2c2ccccc12", "AC50": "13.3 µM (active)"}
{"smiles": "CN1CCN(c2ccccc2/C=C2\\SCCN(c3ccc(Cl)c(Cl)c3)C2=O)CC1", "AC50": "13.9 µM (active)"}
{"smiles": "CCCCCCCCCCCCCC[N+](C)(C)C", "AC50": "3.02 µM (active)"}
{"smiles": "OCCC(F)(F)C(F)(F)C(F)(F)C(F)(F)C(F)(F)C(F)(F)F", "outcome": "inactive"}
{"smiles": "C[C@@H]1C[C@H]2[C@@H]3CCC4=CC(=O)C=C[C@]4(C)[C@@]3(F)[C@@H](O)C[C@]2(C)[C@@]1(O)C(=O)COP(=O)(O)O", "outcome": "inactive"}
{"smiles": "CCCCCCCCCCCCc1ccccc1S(=O)(=O)O", "AC50": "39 µM (active)"}
{"smiles": "CC1=C(/C=C/C(C)=C/C=C/C(C)=C/C(=O)O)C(C)(C)CCC1", "outcome": "inactive"}
{"smiles": "c1ccc2cc3c(ccc4ccccc43)cc2c1", "AC50": "9.8 µM (active)"}
{"smiles": "CC(C)(C)c1cc(C(C)(C)C)c(O)c(C(C)(C)C)c1", "outcome": "inactive"}
{"smiles": "CC[C@H](C)[C@@H](C(=O)O)n1sc2ccccc2c1=O", "outcome": "inactive"}
{"smiles": "CCCCCCCCOC(=O)CCCCCCCCC(=O)OCCCCCCCC", "outcome": "inactive"}
{"smiles": "CC(C)(C)c1cccc(C(C)(C)C)c1O", "outcome": "inactive"}
{"smiles": "CCc1ccc(CCOc2ccc(CC3SC(=O)NC3=O)cc2)nc1", "note": "(stereo not given)", "outcome": "inactive"}
{"smiles": "Cc1cc(CCN2CCN(c3nsc4ccccc34)CC2)cc2c1NC(=O)CC2(C)C", "AC50": "16.3 µM (active)"}
{"smiles": "O=C(O)Cc1cc(I)c(Oc2cc(I)c(O)c(I)c2)c(I)c1", "outcome": "inactive"}
{"smiles": "CCOC(=O)CC(O)(CC(=O)OCC)C(=O)OCC", "outcome": "inactive"}
{"smiles": "Cc1oc(-c2ccccc2)nc1CCOc1ccc(C[C@H](Nc2ccccc2C(=O)c2ccccc2)C(=O)O)cc1", "AC50": "37.5 µM (active)"}
{"smiles": "O=C(OCCOCCOC(=O)c1ccccc1)c1ccccc1", "outcome": "inactive"}
{"smiles": "CCCCCCCC(=O)O", "outcome": "inactive"}
{"smiles": "O=[N+]([O-])c1ccc(O)cc1", "outcome": "inactive"}
{"smiles": "CC(C)CCCCCCOC(=O)CCCCC(=O)OCCCCCCC(C)C", "outcome": "inactive"}
{"smiles": "OCCC(F)(F)C(F)(F)C(F)(F)C(F)(F)C(F)(F)C(F)(F)C(F)(F)C(F)(F)F", "outcome": "inactive"}
{"smiles": "CCCOc1sc(C(=O)N2CCC(c3cc(CN)ccc3F)CC2)c(C)c1Br", "AC50": "8.81 µM (active)"}
{"smiles": "O=C(O)c1ccccc1C(c1ccc(O)cc1)c1ccc(O)cc1", "outcome": "inactive"}
{"smiles": "CCCCOCCO", "outcome": "inactive"}
{"smiles": "CCN(CC)CCNc1ccc(CNC=O)c2sc3ccc(OC)cc3c(=O)c12", "AC50": "14.4 µM (active)"}
{"smiles": "CCCCC(CC)COC(=O)CCCCC(=O)OCc1ccccc1", "note": "(stereo not given)", "outcome": "inactive"}
{"smiles": "CC(C)(C)c1ccc(O)c(C(C)(C)C)c1", "AC50": "6.71 µM (active)"}
{"smiles": "c1ccc2c(c1)ccc1ccccc12", "outcome": "inactive"}
{"smiles": "CC(=O)NC1(c2cccc(F)c2)CCN(CC[C@@]2(c3ccc(Cl)c(Cl)c3)CN(c3ccccc3)C(=O)CO2)CC1", "AC50": "12.7 µM (active)"}
{"smiles": "COC(=O)CCCCC(=O)OC", "outcome": "inactive"}
{"smiles": "CCC(=C(c1ccc(O)cc1)c1ccc(OCCN(C)C)cc1)c1ccccc1", "AC50": "6.97 µM (active)"}
{"smiles": "COCC(C)O", "note": "(stereo not given)", "outcome": "inactive"}
{"smiles": "CC[C@H](c1ccc(O)cc1)[C@@H](CC)c1ccc(O)cc1", "AC50": "22.3 µM (active)"}
{"smiles": "CCCCCCCCCCCCN1CCCC1=O", "AC50": "37.3 µM (active)"}
{"smiles": "ClC1=C(Cl)C(Cl)(Cl)C(Cl)=C1Cl", "AC50": "7.95 µM (active)"}
{"smiles": "c1ccc2c(c1)Cc1ccccc1-2", "outcome": "inactive"}
